PubChem BioAssay (Tox21)
Inconclusive results are not listed. Calls of active or inactive are those of the source. Unless noted, calls come from the whole dose curve; as a rule, active = well fitted curve in the direction sought with a large enough effect in the repeat runs; inconclusive = weak or mixed curves; inactive = no such curve, though single readings can be large; an effect the other way counts as inactive or inconclusive.

Legend:
[1] = qHTS assay to identify small molecule antagonists of the estrogen receptor beta (ER-beta) signaling pathway - cell viability counter screen (AID 1259382);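 note: HEK293T cells carrying ER-beta-UAS-bla reporter stimulated with estradiol; series mostly up to about 92 µM; nearly all actives have a fitted effect of over 55% in size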
Procedure, shortened: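 In this multiplexed counter screen, cells were seeded at 2,000 per well in medium with 2% charcoal-stripped FBS and incubated 6 hr before compound and 1nM final E2 were added. Sixteen hours later, ATP-based luminescence reported viability.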

[2] = qHTS assay to identify small molecule agonists of the estrogen receptor alpha (ER-alpha) signaling pathway in the presence of an antagonist - cell viability counter screen (AID 1259386);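 note: series mostly up to about 92 µM; cells exposed to compounds for 22 h at 37 °C before the viability read; nearly all actives have a fitted effect of over 30% in size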
Procedure, shortened: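 Viability counter screen using VM7Luc4E2 (full-length ER-alpha, four ERE-luciferase). The cells were treated with compounds alongside ICI-182,780 10.0nM for 22hr, and live-cell protease fluorescence was quantified with CellTiter-Fluor.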

[3] = target: Progesterone receptor (Homo sapiens) (UniProt P06401); test: qHTS assay to identify small molecule agonists of the progesterone receptor (PR) signaling pathway (AID 1346784; calls by dose curve; note: nearly all actives have a fitted effect of over 30% in size)
Sequence of Progesterone receptor (Homo sapiens) (P06401 whole entry, looked up): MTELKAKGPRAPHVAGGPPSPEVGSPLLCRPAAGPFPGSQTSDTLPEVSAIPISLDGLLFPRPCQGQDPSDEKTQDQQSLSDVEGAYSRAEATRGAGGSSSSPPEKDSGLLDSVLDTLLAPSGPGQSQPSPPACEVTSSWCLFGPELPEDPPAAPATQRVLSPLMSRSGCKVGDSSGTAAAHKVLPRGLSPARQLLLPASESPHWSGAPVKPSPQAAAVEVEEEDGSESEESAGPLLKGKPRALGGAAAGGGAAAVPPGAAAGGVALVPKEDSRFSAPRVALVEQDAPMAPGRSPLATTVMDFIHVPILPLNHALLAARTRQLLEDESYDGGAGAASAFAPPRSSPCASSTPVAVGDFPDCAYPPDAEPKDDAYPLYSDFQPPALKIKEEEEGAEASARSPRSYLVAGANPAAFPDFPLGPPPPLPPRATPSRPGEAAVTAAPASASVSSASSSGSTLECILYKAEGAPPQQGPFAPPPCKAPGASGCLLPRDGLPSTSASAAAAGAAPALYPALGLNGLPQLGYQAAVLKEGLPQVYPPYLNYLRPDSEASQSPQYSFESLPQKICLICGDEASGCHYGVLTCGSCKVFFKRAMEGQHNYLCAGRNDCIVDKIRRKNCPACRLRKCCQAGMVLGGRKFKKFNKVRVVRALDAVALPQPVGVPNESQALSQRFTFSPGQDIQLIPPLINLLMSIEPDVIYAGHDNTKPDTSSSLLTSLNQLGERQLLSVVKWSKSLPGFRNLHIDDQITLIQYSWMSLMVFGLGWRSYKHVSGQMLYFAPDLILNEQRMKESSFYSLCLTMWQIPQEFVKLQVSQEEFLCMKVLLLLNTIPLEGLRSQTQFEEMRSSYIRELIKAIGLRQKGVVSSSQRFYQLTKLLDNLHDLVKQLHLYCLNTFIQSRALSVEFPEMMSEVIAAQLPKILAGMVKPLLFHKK
Procedure, shortened: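 Using charcoal-stripped serum (2%) to limit endogenous steroids, PR-UAS-bla HEK 293T cells received compounds for 16 hr at 37C after 6 hr plating; beta-lactamase FRET fluorescence was recorded following 2 hr substrate loading at room temperature.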

[4] = target: Progesterone receptor (Homo sapiens) (UniProt P06401); test: qHTS assay to identify small molecule antagonists of the progesterone receptor (PR) signaling pathway (AID 1346795; active = well fitted inhibition curve with a large enough effect in the signal ratio in the repeat runs, not every such curve was filed as active; the % refers to the signal ratio)
Procedure, shortened: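 Inhibition of R5020-induced (1 nM final) beta-lactamase reporter signal in PR-UAS-bla HEK293T cells was scored by FRET fluorescence after overnight (16 hr) compound treatment.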

[5] = qHTS assay to identify small molecule agonists of the progesterone receptor (PR) signaling pathway - cell viability counter screen (AID 1346799; calls by dose curve; note: nearly all actives have a fitted effect of over 45% in size)
Procedure, shortened: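 Cytotoxicity in PR-bla HEK293T cells: 16 h compound, 37C; CellTiter-Glo added post-FRET read; luminescence after 30 min RT.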

[6] = qHTS assay to identify small molecule antagonists of the TGF-beta/Smad signaling pathway - cell viability counter screen (AID 1346824); note: nearly all actives have a fitted effect of over 50% in size
Procedure, shortened: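 Cytotoxicity counter-screen run in the same wells as the beta-lactamase Smad reporter read: CellTiter-Glo luminescence after 30 min at room temperature. HEK 293T SBE-bla cells had 5 hr compound exposure at 37 C with TGF-beta1 (0.25 ng/mL stock).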

[7] = qHTS assay to identify small molecule agonists of the TGF-beta/Smad signaling pathway - cell viability counter screen (AID 1346829); note: top concentration of the series differs between compounds; nearly all actives have a fitted effect of over 45% in size
Procedure, shortened: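 Compound-treated SBE-bla HEK 293T cells (5 hr, 37 C) were assessed for viability with CellTiter-Glo in parallel with the reporter read.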

[8] = qHTS assay to identify small molecule agonists of the TGF-beta/Smad signaling pathway (AID 1346859; active = well fitted activation curve with a large enough effect in the signal ratio in the repeat runs, not every such curve was filed as active; the % refers to the signal ratio; note: series mostly up to about 77 µM)
Procedure, shortened: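 Stable Smad binding element-beta-lactamase HEK 293T cells; 5 hr compound exposure at 37 C under 5% CO2; 2 hr room-temperature substrate step; fluorescence excited at 405 nm, collected at 460 nm and 530 nm.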

[9] = target: Thyrotropin-releasing hormone receptor (Homo sapiens) (UniProt P34981); test: qHTS assay to identify small molecule antagonists of the thyrotropin-releasing hormone receptor (TRHR) signaling pathway (AID 1346877; active = well fitted inhibition curve with a large enough effect in the repeat runs, not every such curve was filed as active; note: series mostly up to about 51 µM)
Sequence of Thyrotropin-releasing hormone receptor (Homo sapiens) (P34981 whole entry, looked up): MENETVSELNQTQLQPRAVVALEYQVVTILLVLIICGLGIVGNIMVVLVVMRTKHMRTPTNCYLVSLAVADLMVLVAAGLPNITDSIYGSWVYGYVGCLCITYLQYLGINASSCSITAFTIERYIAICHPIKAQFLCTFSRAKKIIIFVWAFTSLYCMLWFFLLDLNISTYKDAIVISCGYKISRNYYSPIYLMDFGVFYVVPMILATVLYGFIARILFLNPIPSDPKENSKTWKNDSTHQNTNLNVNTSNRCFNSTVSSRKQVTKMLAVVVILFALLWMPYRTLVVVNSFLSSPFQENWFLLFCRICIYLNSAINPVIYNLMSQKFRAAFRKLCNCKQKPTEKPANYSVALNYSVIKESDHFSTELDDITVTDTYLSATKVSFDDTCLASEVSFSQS
Procedure, shortened: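 Following an 18 h incubation at 37 °C and a 2 h calcium dye load, TRHR-HEK293 cells were exposed to compound (5 min, room temperature) and challenged with TRH, 1 nM final.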

[10] = target: Thyrotropin-releasing hormone receptor (Homo sapiens) (UniProt P34981); test: qHTS assay to identify small molecule agonists of the thyrotropin-releasing hormone receptor (TRHR) signaling pathway (AID 1346891; calls by dose curve;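 note: HEK293 cells expressing TRHR with calcium dye readout; series mostly up to about 58 µM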)
Procedure, shortened: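 In 1536-format, 1500 TRHR-Hek293 cells per well grew 18 h, took up calcium dye for 2 h at 37 °C, received compound, and were read kinetically; 15-point titrations, triplicates.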

[11] = Human pregnane X receptor (PXR) small molecule agonists, qHTS cell viability counter screen (AID 1346977); note: nearly all actives have a fitted effect of over 50% in size
Procedure, shortened: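 Readout is CellTiter-Fluor fluorescence from PXR-Luc HepG2 cells. Plated cells rested 5hr, then were treated with compounds for 24hr at 37C and 5% CO2, with reagent present during the last hour.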

[12] = Caspase-3/7 induction in HepG2 cells by small molecules, qHTS assay (AID 1346978); note: nearly all actives have a fitted effect of over 15% in size
Procedure, shortened: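 Caspase-3/7 induction was measured by Caspase-Glo 3/7 luminescence (30 min, room temperature) after a 17 hr compound exposure of wild-type HepG2 cells seeded at 2,000 per well and pre-incubated 5 hr.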

[13] = Caspase-3/7 induction in CHO-K1 cells by small molecules, qHTS cell viability counter screen (AID 1346979); note: nearly all actives have a fitted effect of over 35% in size
Procedure, shortened: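 To flag cytotoxic compounds, treated CHO-K1 wild-type cells were given CellTiter-Fluor at 16hr and read fluorescently after 1hr at 37C; the caspase-3/7 luminescence was measured in these same wells.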

[14] = Caspase-3/7 induction in CHO-K1 cells by small molecules, qHTS assay (AID 1346980); note: nearly all actives have a fitted effect of over 15% in size
Procedure, shortened: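 Luminescent Caspase-Glo 3/7 read (30min, room temperature) quantified apoptosis induction. Cells were wild-type CHO-K1, treated with compound for 17hr at 37 C and 5% CO2.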

[15] = Caspase-3/7 induction in HepG2 cells by small molecules, qHTS cell viability counter screen (AID 1346981); note: series mostly up to about 92 µM; nearly all actives have a fitted effect of over 30% in size
Procedure, shortened: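 Viability determined by CellTiter-Fluor fluorescence in HepG2 wells also used for the luminescent Caspase-Glo 3/7 read. Compounds were present for 16 hr at 37 C, 5% CO2 before reagent addition.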

[16] = target: Nuclear receptor subfamily 1 group I member 2 (Homo sapiens) (UniProt O75469); test: Human pregnane X receptor (PXR) small molecule agonists, qHTS assay (AID 1346982); note: nearly all actives have a fitted effect of over 35% in size
Sequence of Nuclear receptor subfamily 1 group I member 2 (Homo sapiens) (O75469 whole entry, looked up): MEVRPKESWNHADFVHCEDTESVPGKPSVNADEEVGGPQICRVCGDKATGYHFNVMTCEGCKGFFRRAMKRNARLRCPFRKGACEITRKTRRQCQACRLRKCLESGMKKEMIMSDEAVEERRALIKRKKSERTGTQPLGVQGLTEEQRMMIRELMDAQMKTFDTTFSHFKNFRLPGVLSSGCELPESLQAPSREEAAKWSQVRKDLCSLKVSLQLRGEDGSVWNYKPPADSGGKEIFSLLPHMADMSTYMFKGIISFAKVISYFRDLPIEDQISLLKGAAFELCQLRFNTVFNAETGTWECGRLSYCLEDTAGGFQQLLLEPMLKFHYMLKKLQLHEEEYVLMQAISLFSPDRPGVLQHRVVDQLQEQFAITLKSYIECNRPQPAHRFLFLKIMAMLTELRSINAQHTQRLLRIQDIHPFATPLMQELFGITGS
Procedure, shortened: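 Compound-induced hPXR transactivation of a CYP3A4 luciferase reporter was scored in HepG2 PXR-Luc cells over 24 hr at 37 C, 5% CO2, by luminescence.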

[17] = qHTS assay to identify small molecule antagonists of the progesterone receptor (PR) signaling pathway - cell viability counter screen (AID 1346798); note: series mostly up to about 92 µM; nearly all actives have a fitted effect of over 50% in size
Procedure, shortened: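 ATP content as viability readout: CellTiter-Glo luminescence, 30 min room temperature, in PR-UAS-bla HEK293T cells after 16 hr compound/R5020 treatment at 37C and 5% CO2.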

[18] = qHTS assay to identify small molecule agonists or antagonists of the thyroid stimulating hormone receptor (TSHR) signaling pathway - wild type cell line counter screen (AID 1259384; calls by dose curve)
Procedure, shortened: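 Counter screen in untransfected Hek293: compounds (15-point titration, triplicate) plus phosphodiesterase inhibitor Ro20-1724 added after 18 h plating; 30 min RT. Intracellular cAMP via competitive d2/cryptate immunoassay, 1 h incubation.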

Measured: Potency

O=[Si]=O
not listed: [17] | [18]
inactive: all other assays above

C[Si]1(C)N[Si](C)(C)N[Si](C)(C)N1
not listed: [5] | [11] | [16] | [18]
inactive: all other assays above

O=S1(=O)CCCC1
not listed: [4] | [17] | [18]
inactive: all other assays above

Cc1ccccc1OCC1CO1 (stereo unspecified)
not listed: [11] | [12] | [18]
inactive: all other assays above

CC(=O)N(CC(O)CO)c1c(I)c(C(=O)NCC(O)CO)c(I)c(C(=O)NCC(O)CO)c1I (stereo unspecified)
not listed: [2] | [9] | [10] | [18]
inactive: all other assays above

COCCOCCOCCOC
not listed: [2] | [16] | [18]
inactive: all other assays above

O=C(O)c1ccccc1C(=O)Nc1ccc(S(=O)(=O)Nc2nccs2)cc1
not listed: [16] | [18]
inactive: all other assays above

O=C1OC(=O)c2cc(Oc3ccc4c(c3)C(=O)OC4=O)ccc21
not listed: [4] | [13]
inactive: all other assays above
